Data taken from PubChem BioAssay.
The list shows a part of the results. Calls of active or inactive are those of the source. Unless noted, how the calls were made is not given here.

How the values were obtained:
[1] = inhibition of Brca1/Bard1 split-luciferase complementation, confirmation, counter-screen for Mdm2/MdmX interaction inhibitor project, luminescence, single concentration (AID 504668); details: Brca1/Bard1 bimolecular luciferase complementation counterscreen, at 8 µM, stronger effect = higher value
[2] = Apaf-1 inhibitors, single-dose retest, confirmation, biochemical, fluorescence, DEVD-Rh110, 20 µM (AID 504614;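 active means mean inhibition of at least 40% at 20 µM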;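 further: plate controls were DMSO wells for no effect and DEVD-CHO caspase inhibitor control wells for full effect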); details: reconstituted apoptosome, caspase-3 DEVD-Rh110 fluorescence; at 20 µM; stronger effect = higher value
[3] = Rh110 fluorescence interference by putative Apaf-1 inhibitors, confirmation, artefact control for Apaf-1 inhibitor project, biochemical, 20 µM (AID 504615;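 active means signal rise of 40% or more at 20 µM, treated as a fluorescence artifact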); details: quenched caspase reaction, at 20 µM, stronger effect = higher value
[4] = fluorescence interference of Apaf-1 inhibitor hits, dose response, artefact control for Apaf-1 inhibitor project (AID 588538); details: fluorescence interference counterscreen, Apaf-1 assay format
[5] = HIF-2a reporter inhibitor retest, confirmation, luminescence, 786-0 RCC cells (AID 651580;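 active means mean inhibition across four replicates of at least 40 percent at the single tested concentration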); details: HIF-2a luciferase reporter luminescence, overnight, at 18.8 µM, stronger effect = higher value
[6] = HIF-1a luciferase reporter signal reduction – MiaPaCa-2 cells, single concentration, counter-screen for HIF-2a inhibitor project, confirmation (AID 651589;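 active means mean inhibition of the reporter signal across four replicates at the single tested dose of 50% or more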); details: MiaPaCa-2 HIF-1a luciferase reporter, desferoxamine, overnight; at 18.8 µM; stronger effect = higher value
[7] = target: COP9 signalosome complex subunit 5 (Homo sapiens) (UniProt Q92905); assay: Csn5 deneddylation inhibitors, confirmation, biochemical, fluorescence polarization, single concentration, SCF-Nedd8OG substrate (AID 720654; in the data active means inhibition above about 50%;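 further: 0% = DMSO with enzyme and 100% = no enzyme wells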); details: Csn5 deneddylation of SCF-Nedd8OG, 90 min, at 16.6 µM, stronger effect = higher value
[8] = target: 72 kDa type IV collagenase (Homo sapiens) (UniProt P08253); assay: MMP-2 protease inhibition counter-screen, confirmation, counter-screen for CSN deneddylation inhibitor project, biochemical, fluorescence, single concentration (AID 720655;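 active means corrected plate-normalized z-score of 5 or more, or -5 or less, or inhibition of 15% or more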;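 further: plate controls were DMSO wells with enzyme for no effect and buffer wells lacking MMP-2 for full effect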); details: recombinant MMP-2, FRET substrate fluorescence, 60 min; at 16.6 µM
Prothrombin (Bos taurus) = Prothrombin (Bos taurus) (UniProt P00735); assay: bovine thrombin inhibition counter-screen, confirmation, counter-screen for CSN deneddylation inhibitor project, biochemical, fluorescence polarization, single concentration (AID 720656;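 active means inhibition at or above a set limit, with a fluorescence interference ratio between 0.5 and a set maximum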); details: bovine thrombin cleavage of Ub4-pepOG, at 16.6 µM, stronger effect = higher value
[9] = target: Tumor necrosis factor receptor superfamily member 10B (Homo sapiens) (UniProt O14763); assay: caspase-8 TRAIL sensitization, hit retest, confirmation, cell-based, NB7+caspase-8, with/without TRAIL, luminescence panel (AID 651596; in the data active means activity above about 50%); details: NB7 neuroblastoma + caspase-8, TRAIL sensitization, luminescence viability, with TRAIL, mean of runs, at 10 µM, stronger effect = higher value
[10] = as above; details: NB7 neuroblastoma + caspase-8, without TRAIL, luminescence viability, without TRAIL, mean of runs, at 10 µM
[11] = Peg3 promoter reporter inhibitors, retest, confirmation, cell-based, HeLa, luciferase reporter, single concentration (AID 602417;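 active means at 20 µM dose, 40% or more inhibition averaged across four replicates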); details: HeLa PEG-Prom luciferase reporter, luminescence, overnight; at 20 µM; stronger effect = higher value
PEG-3 [12] = target: PEG-3 (UniProt Q6IN02); assay: Peg3 promoter luciferase inhibitors, potency, dose response, cell-based, HeLa, CREF/GAPDH counter-screen panel (AID 624167); details: CREF/GAPDH counter-screens; HeLa PEG-Prom luciferase reporter, overnight, run 1, dose range 1, at 100 µM (top of the series) unless noted
PEG-3 [13] = target: PEG-3 (UniProt Q6IN02); assay: as above; details: CREF/GAPDH counter-screens; HeLa PEG-Prom luciferase reporter, overnight, run 2, dose range 1, at 100 µM (top of the series) unless noted

Chain of PEG-3 (Q6IN02 whole entry, looked up): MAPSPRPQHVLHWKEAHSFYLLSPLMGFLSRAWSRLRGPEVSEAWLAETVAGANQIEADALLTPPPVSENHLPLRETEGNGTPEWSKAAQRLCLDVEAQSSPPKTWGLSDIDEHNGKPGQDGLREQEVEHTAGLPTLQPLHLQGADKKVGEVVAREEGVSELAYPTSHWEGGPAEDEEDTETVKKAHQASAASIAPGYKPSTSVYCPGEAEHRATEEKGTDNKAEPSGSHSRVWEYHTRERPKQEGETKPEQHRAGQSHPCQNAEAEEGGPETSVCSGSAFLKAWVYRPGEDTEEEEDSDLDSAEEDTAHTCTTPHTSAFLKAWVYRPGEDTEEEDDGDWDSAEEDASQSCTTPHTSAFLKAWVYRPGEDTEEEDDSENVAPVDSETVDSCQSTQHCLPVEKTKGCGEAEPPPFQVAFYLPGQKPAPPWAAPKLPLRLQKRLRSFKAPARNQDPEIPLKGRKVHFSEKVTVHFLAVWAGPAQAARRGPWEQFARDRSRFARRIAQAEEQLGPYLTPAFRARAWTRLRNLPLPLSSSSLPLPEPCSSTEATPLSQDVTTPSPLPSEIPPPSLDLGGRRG
Chain of 72 kDa type IV collagenase (Homo sapiens) (P08253 whole entry, looked up): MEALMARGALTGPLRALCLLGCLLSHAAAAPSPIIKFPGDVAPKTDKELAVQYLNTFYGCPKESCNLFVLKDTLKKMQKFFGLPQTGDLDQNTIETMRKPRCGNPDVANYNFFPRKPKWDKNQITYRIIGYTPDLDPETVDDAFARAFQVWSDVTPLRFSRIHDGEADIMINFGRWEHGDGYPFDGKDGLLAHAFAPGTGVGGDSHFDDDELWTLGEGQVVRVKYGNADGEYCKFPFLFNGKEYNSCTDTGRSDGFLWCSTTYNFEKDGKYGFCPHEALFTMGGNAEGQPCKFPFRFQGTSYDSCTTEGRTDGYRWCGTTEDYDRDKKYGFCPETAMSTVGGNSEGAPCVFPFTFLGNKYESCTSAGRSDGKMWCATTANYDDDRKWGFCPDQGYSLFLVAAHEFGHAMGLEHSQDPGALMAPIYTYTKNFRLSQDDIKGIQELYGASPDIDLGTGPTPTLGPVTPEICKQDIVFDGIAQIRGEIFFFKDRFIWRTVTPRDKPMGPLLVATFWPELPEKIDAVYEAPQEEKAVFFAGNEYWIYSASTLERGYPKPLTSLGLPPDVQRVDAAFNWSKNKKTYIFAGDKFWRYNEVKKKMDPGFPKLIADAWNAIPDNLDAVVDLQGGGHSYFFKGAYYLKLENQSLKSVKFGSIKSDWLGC
Chain of COP9 signalosome complex subunit 5 (Homo sapiens) (Q92905 whole entry, looked up, one chain of several): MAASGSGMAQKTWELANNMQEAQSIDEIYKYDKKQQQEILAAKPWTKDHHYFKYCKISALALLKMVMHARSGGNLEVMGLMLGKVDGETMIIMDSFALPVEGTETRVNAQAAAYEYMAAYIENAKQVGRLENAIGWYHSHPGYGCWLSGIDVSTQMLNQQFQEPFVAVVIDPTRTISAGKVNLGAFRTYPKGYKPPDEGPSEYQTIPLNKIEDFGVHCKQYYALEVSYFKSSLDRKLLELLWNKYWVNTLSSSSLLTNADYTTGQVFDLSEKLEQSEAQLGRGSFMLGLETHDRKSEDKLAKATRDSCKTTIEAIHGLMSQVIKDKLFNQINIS
Chain of Prothrombin (Bos taurus) (P00735 whole entry, looked up): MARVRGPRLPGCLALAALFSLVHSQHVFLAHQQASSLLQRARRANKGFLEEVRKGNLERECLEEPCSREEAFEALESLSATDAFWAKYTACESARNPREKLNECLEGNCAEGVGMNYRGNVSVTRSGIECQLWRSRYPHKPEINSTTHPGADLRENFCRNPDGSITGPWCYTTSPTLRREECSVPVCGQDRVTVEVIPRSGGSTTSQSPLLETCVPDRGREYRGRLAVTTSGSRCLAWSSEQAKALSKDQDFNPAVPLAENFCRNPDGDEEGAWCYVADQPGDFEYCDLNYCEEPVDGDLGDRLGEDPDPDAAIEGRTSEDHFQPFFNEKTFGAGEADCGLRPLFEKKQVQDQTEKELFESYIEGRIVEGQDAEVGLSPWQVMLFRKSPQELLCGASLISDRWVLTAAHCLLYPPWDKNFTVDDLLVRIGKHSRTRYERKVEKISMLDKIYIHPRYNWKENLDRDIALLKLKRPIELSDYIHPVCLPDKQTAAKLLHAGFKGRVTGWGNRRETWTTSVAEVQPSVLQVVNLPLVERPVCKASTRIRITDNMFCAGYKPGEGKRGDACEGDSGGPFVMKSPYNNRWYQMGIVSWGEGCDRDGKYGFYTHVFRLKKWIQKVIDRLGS
Chain of Tumor necrosis factor receptor superfamily member 10B (Homo sapiens) (O14763 whole entry, looked up): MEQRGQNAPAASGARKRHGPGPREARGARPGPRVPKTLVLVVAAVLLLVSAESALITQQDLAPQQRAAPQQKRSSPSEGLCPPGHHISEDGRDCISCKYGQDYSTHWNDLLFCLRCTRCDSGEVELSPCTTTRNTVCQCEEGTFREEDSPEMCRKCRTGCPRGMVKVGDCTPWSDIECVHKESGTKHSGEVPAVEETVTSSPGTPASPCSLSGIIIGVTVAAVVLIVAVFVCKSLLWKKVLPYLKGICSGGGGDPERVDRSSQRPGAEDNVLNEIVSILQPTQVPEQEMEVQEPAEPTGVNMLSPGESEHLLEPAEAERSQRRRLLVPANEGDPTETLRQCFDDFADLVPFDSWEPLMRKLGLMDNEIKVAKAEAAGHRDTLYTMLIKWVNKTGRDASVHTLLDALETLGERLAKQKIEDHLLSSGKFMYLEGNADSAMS

Q: Which inhibition [1] does the source give for `CN1CCc2c(sc(NC(=O)c3ccc(S(=O)(=O)N4CCc5ccccc54)cc3)c2C(N)=O)C1` here?
A: 24.1% (active)

Q: For `Cc1cc(C(=O)CSc2nnc3ccccn23)c(C)n1-c1ccccc1`, which inhibition [1] is on record?
A: 29.6% (active)

Q: For `CCN(CC)C(=O)CN1C(=O)/C(=C/c2ccccc2)SC1=S`, which inhibition [1] is on record?
A: 27.6% (active)

Q: Which inhibition [1] does the source give for `CCS(=O)(=O)c1nnnn1-c1ccccc1S(C)(=O)=O` here?
A: 34.3% (active)

Q: For `C=CCC(Nc1ccccc1)C12C=CC(O1)C(C(=O)OC)=C2C(=O)OC` (stereo unspecified), which inhibition [1] is on record?
A: 31.4% (active)

Q: For `COc1ccc2cc3c(N)nn(C(=O)c4cccc([N+](=O)[O-])c4)c3nc2c1`, which inhibition [1] is on record?
A: 32.1% (active)

Q: Which inhibition [2] does the source give for `COCCNC(=O)Nc1ccc2nc(-c3ccco3)c(-c3ccco3)nc2c1` here?
A: 40.9% (active)

Q: And the activation (fluorescence interference) [3]?
A: -1.4% (inactive)

Q: And the IC50 [4]?
A: > 100 µM (inactive)

Q: What about the inhibition [5] of the same molecule?
A: -38.7% (inactive)

Q: And the inhibition [6]?
A: 8.69% (inactive)

Q: Which inhibition [1] does the source give for `CC(C)(C)c1cc(NC(=O)CCl)n(-c2ccccc2)n1` here?
A: 24.1% (active)

Q: With `O=C(Oc1c(Cl)cc(Cl)c2cccnc12)c1cccs1` as the molecule, how does the inhibition [1] read?
A: 32.1% (active)

Q: With `CC(C)c1ccc(/C=C2\SC(=S)N(CCC(=O)N3CCCCC3CCO)C2=O)cc1` (stereo unspecified) as the molecule, how does the inhibition [1] read?
A: 29.9% (active)

Q: For `COc1ccc(NS(=O)(=O)c2cc(NC(=O)c3ccc(Cl)cc3)ccc2N2CCOCC2)cc1`, which inhibition [1] is on record?
A: 26.8% (active)

Q: For `CN1CCN(CCCNC(=O)c2ccc(/C=C3\Oc4ccccc4N(Cc4ccc(Cl)cc4)C3=O)cc2)CC1`, which inhibition [2] is on record?
A: 39.1% (inactive)

Q: And the activation (fluorescence interference) [3]?
A: 6.39% (inactive)

Q: And the inhibition [5]?
A: -0.07% (inactive)

Q: What about the inhibition [6] of the same molecule?
A: 106% (active)

Q: What about the inhibition [7] of the same molecule?
A: -18.2% (inactive)

Q: And the inhibition [8]?
A: 11.2% (inactive)

Q: What about the inhibition (Prothrombin (Bos taurus)) of the same molecule?
A: -9.75% (inactive)

Q: And the activity [9]?
A: 41.5%

Q: And the activity [10]?
A: 75%

Q: For `O=C(CN1CCCc2ccccc21)N/N=C/c1c(O)ccc2ccccc12`, which inhibition [1] is on record?
A: 30.3% (active)

Q: Which inhibition [1] does the source give for `COc1ccc(/C=C2/SC(=S)N(CCCC(=O)Nc3ccc(O)cc3)C2=O)cc1OC` here?
A: 29.9% (active)

Q: With `CCCc1c(NC(=O)Nc2ccc(F)cc2)cnn1-c1ccccc1` as the molecule, how does the inhibition [1] read?
A: 29.3% (active)

Q: With `O=[N+]([O-])c1cc(-c2nc(-c3ccncc3)no2)ccc1Cl` as the molecule, how does the inhibition [1] read?
A: 23.3% (active)

Q: With `C(=N\Nc1nc2ccccc2[nH]1)/c1cccc2nccnc12` as the molecule, how does the inhibition [1] read?
A: 31.8% (active)

Q: For `CCn1cc(CN2CCC(C(=O)Nc3cccc(-c4cccc(Cl)c4)c3)CC2)c(C)n1`, which inhibition [2] is on record?
A: 12.8% (inactive)

Q: What about the activation (fluorescence interference) [3] of the same molecule?
A: 5.12% (inactive)

Q: And the inhibition [11]?
A: 95.8% (active)

Q: What about the inhibition (PEG-3 [12]) of the same molecule?
A: 98.4%

Q: And the inhibition (PEG-3 [13])?
A: 101%

Q: For `COc1ccc(Nc2ccnc3ccccc23)cc1`, which inhibition [1] is on record?
A: 33.7% (active)

Q: For `NC(=O)c1sc2nc3c(c(-c4ccco4)c2c1N)CCC3`, which inhibition [1] is on record?
A: 24.9% (active)

Q: For `CN1CCN(C(c2ccc(C(F)(F)F)cc2)c2cc(Cl)c3cccnc3c2O)CC1` (stereo unspecified), which inhibition [1] is on record?
A: 24.6% (active)

Q: With `Cc1cc(C2CCCCC2)n(O)c(=O)c1` as the molecule, how does the inhibition [1] read?
A: 32.2% (active)

Q: For `COC(=O)[C@@H]1C[C@]2(OC(=O)c3ccccc3)C=CC(=O)C[C@@H]2N1C(=O)OCc1ccccc1`, which inhibition [1] is on record?
A: 34.4% (active)

Q: For `CCc1nc(Nc2ccncc2)c2oc3ccccc3c2n1`, which inhibition [1] is on record?
A: 31.6% (active)

Q: Which inhibition [1] does the source give for `N=c1ccn2c(n1)OC1C(O)C(CO)OC12` (stereo unspecified) here?
A: 45.7% (active)
